Data from the supplement of paper PMC6555819.

Assays:
Experiment in all cases: PBM binding z-score (relative to random genomic background probes); higher = stronger binding; sequences stand for … in GC…GCGATTGACAGCGTAGAATGAAGG
[1] = test system: PPARg:RXRa DBDmut IVT, anti-RXR (DBD mutation: RXRa K156A/R161A, NR concentration 270 nM, RXRa partner concentration 90 nM)
Outline: (§1)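 Scanned fluorescence from custom Agilent 4×180K protein-binding microarrays was regression-normalized. Binding z-scores use random background probes as reference. Ligand-free nuclear receptor dimers were incubated on the arrays for 1 h and detected with antibodies against each partner (one per run).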

[2] = test system: PPARg:RXRa IVT, anti-PPARg (NR concentration 270 nM, RXRa partner concentration 90 nM)
Outline: as §1

[3] = test system: PPARg DBDmut:RXRa IVT, anti-PPARg (DBD mutation: PPARg1 K132A/R137A, NR concentration 270 nM, RXRa partner concentration 90 nM)
Outline: as §1

[4] = test system: PPARg DBDmut IVT, anti-PPARg (DBD mutation: PPARg1 K132A/R137A, NR concentration 270 nM)
Outline: as §1

[5] = test system: PPARg homodimer (NR concentration 180 nM)
Outline: as §1

[6] = test system: PXR:RXRa (NR concentration 270 nM, RXRa partner concentration 90 nM)
Outline: as §1

[7] = test system: PXR homodimer (NR concentration 270 nM)
Outline: as §1

[8] = test system: RARa:RXR (NR concentration 270 nM, RXRa partner concentration 90 nM)
Outline: as §1

[9] = test system: RARa homodimer (NR concentration 270 nM)
Outline: as §1

[10] = test system: RARb:RXRa (NR concentration 270 nM, RXRa partner concentration 90 nM)
Outline: as §1

[11] = test system: RARb homodimer (NR concentration 270 nM)
Outline: as §1

[12] = test system: RARg:RXRa (NR concentration 270 nM, RXRa partner concentration 90 nM)
Outline: as §1

[13] = test system: RARg homodimer (NR concentration 270 nM)
Outline: as §1

[14] = test system: RXRa DBDmut IVT, anti-RXR (DBD mutation: RXRa K156A/R161A, NR concentration 90 nM)
Outline: as §1

[15] = test system: RXRa homodimer (NR concentration 180 nM)
Outline: as §1

[16] = test system: THRa:RXRa (NR concentration 90 nM, RXRa partner concentration 90 nM)
Outline: as §1

[17] = test system: THRa homodimer (NR concentration 90 nM)
Outline: as §1

[18] = test system: VDR:RXRa (NR concentration 270 nM, RXRa partner concentration 90 nM)
Outline: as §1

[19] = test system: VDR homodimer (NR concentration 270 nM)
Outline: as §1

## ATCTCTTGGTAAAGATAGTTCAGTGAATGCAAAT
[1]
  PBM binding z-score: -0.0767
[2]
  PBM binding z-score: 0.448
[3]
  PBM binding z-score: 0.845
[4]
  PBM binding z-score: 1.88
[5]
  PBM binding z-score: 0.879
[6]
  PBM binding z-score: 0.78
[7]
  PBM binding z-score: 0.85
[8]
  PBM binding z-score: 0.962
[9]
  PBM binding z-score: 0.477
[10]
  PBM binding z-score: 0.724
[11]
  PBM binding z-score: 1.23
[12]
  PBM binding z-score: 0.592
[13]
  PBM binding z-score: 0.734
[14]
  PBM binding z-score: 0.404
[15]
  PBM binding z-score: 0.246
[16]
  PBM binding z-score: 0.575
[17]
  PBM binding z-score: 0.156
[18]
  PBM binding z-score: 0.811
[19]
  PBM binding z-score: 0.713

## CCGACTGGGGCAGAAAGGTTACCATTCCATCCGG
[1]
  PBM binding z-score: 1.94
[2]
  PBM binding z-score: 1.83
[3]
  PBM binding z-score: -1
[4]
  PBM binding z-score: -1.28
[5]
  PBM binding z-score: 0.284
[6]
  PBM binding z-score: 0.744
[7]
  PBM binding z-score: -0.202
[8]
  PBM binding z-score: 1.33
[9]
  PBM binding z-score: 0.0232
[10]
  PBM binding z-score: 1.52
[11]
  PBM binding z-score: 1.92
[12]
  PBM binding z-score: 1.35
[13]
  PBM binding z-score: 1
[14]
  PBM binding z-score: -0.71
[15]
  PBM binding z-score: 1.3
[16]
  PBM binding z-score: 0.555
[17]
  PBM binding z-score: -0.451
[18]
  PBM binding z-score: 0.567
[19]
  PBM binding z-score: -0.34

## CAAACTAGGGCAAGAGGTCAAAGTCCGCTTCCCG
[1]
  PBM binding z-score: 6.91
[2]
  PBM binding z-score: 7.47
[3]
  PBM binding z-score: 1.69
[4]
  PBM binding z-score: 0.0985
[5]
  PBM binding z-score: 3
[6]
  PBM binding z-score: 5.35
[7]
  PBM binding z-score: 1.49
[8]
  PBM binding z-score: 5.98
[9]
  PBM binding z-score: 1.61
[10]
  PBM binding z-score: 4.51
[11]
  PBM binding z-score: 5.19
[12]
  PBM binding z-score: 6.21
[13]
  PBM binding z-score: 5.15
[14]
  PBM binding z-score: 1.74
[15]
  PBM binding z-score: 6.17
[16]
  PBM binding z-score: 3.87
[17]
  PBM binding z-score: 1.23
[18]
  PBM binding z-score: 5.08
[19]
  PBM binding z-score: 3.3

## ATCTATAGGTAAAAGTTCAGTGAATCCCGAGGAT
[1]
  PBM binding z-score: 1.4
[2]
  PBM binding z-score: 3.05
[3]
  PBM binding z-score: 1.78
[4]
  PBM binding z-score: 1.92
[5]
  PBM binding z-score: 1.04
[6]
  PBM binding z-score: 2.17
[7]
  PBM binding z-score: 1.35
[8]
  PBM binding z-score: 1.84
[9]
  PBM binding z-score: 1.06
[10]
  PBM binding z-score: 2.29
[11]
  PBM binding z-score: 2.32
[12]
  PBM binding z-score: 1.92
[13]
  PBM binding z-score: 2.03
[14]
  PBM binding z-score: 0.768
[15]
  PBM binding z-score: 1.99
[16]
  PBM binding z-score: 0.789
[17]
  PBM binding z-score: -0.138
[18]
  PBM binding z-score: 1.28
[19]
  PBM binding z-score: 1.46

## ATATCTAGGTTAAGGGTCATTCAGGTTGGTTCGC
[1]
  PBM binding z-score: 7.59
[2]
  PBM binding z-score: 8.2
[3]
  PBM binding z-score: 6.43
[4]
  PBM binding z-score: 4.16
[5]
  PBM binding z-score: 4.9
[6]
  PBM binding z-score: 5.61
[7]
  PBM binding z-score: 3.45
[8]
  PBM binding z-score: 5.91
[9]
  PBM binding z-score: 3.76
[10]
  PBM binding z-score: 3.98
[11]
  PBM binding z-score: 3.97
[12]
  PBM binding z-score: 4.82
[13]
  PBM binding z-score: 3.86
[14]
  PBM binding z-score: 2.66
[15]
  PBM binding z-score: 5.68
[16]
  PBM binding z-score: 3.82
[17]
  PBM binding z-score: 2.49
[18]
  PBM binding z-score: 5.89
[19]
  PBM binding z-score: 4.63

## CATACAGGGCCAGCTAGGCCAGAGTAGGGACGGC
[1]
  PBM binding z-score: -0.75
[2]
  PBM binding z-score: -0.0426
[3]
  PBM binding z-score: -0.139
[4]
  PBM binding z-score: -0.903
[5]
  PBM binding z-score: -0.651
[6]
  PBM binding z-score: -0.993
[7]
  PBM binding z-score: -0.765
[8]
  PBM binding z-score: -0.772
[9]
  PBM binding z-score: -0.751
[10]
  PBM binding z-score: 0.645
[11]
  PBM binding z-score: -0.0405
[12]
  PBM binding z-score: 0.0438
[13]
  PBM binding z-score: 0.566
[14]
  PBM binding z-score: -1.28
[15]
  PBM binding z-score: -0.173
[16]
  PBM binding z-score: -0.0247
[17]
  PBM binding z-score: -0.492
[18]
  PBM binding z-score: -0.78
[19]
  PBM binding z-score: -0.491

## ACTATTAGATGACTTAGGGCAACCGATACGACGC
[1]
  PBM binding z-score: 0.577
[2]
  PBM binding z-score: 0.319
[3]
  PBM binding z-score: 1.54
[4]
  PBM binding z-score: 1.42
[5]
  PBM binding z-score: 1.03
[6]
  PBM binding z-score: -0.0258
[7]
  PBM binding z-score: 0.554
[8]
  PBM binding z-score: 0.143
[9]
  PBM binding z-score: 1.38
[10]
  PBM binding z-score: 0.885
[11]
  PBM binding z-score: 1
[12]
  PBM binding z-score: 0.918
[13]
  PBM binding z-score: 1.25
[14]
  PBM binding z-score: 0.754
[15]
  PBM binding z-score: 0.767
[16]
  PBM binding z-score: 1.04
[17]
  PBM binding z-score: 0.469
[18]
  PBM binding z-score: 0.293
[19]
  PBM binding z-score: 0.377
